# Screens deposited in PubChem BioAssay by several laboratories.
# Compounds with a hit are over-represented: about 1.2% of the library has one in this group of screens.
# GRK2 aptamer HTS: human GRK2 inhibition via aptamer displacement. P25098. bead flow cytometry, FAM-aptamer displacement from GRK2. inhibition of aptamer binding, % at 10 µM. 0.59% of 330,000 active. AID 488847;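 active = inhibition of aptamer binding above 40%, roughly 3 SD of noise, on plates passing a quality check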;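 also: median bead fluorescence of bound FAM aptamer so fluorescent compounds give negative values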
# NTR1 ag: agonists of human neurotensin receptor NTR1 | NTR1-U2OS beta-arrestin-GFP spot imaging, agonist mode | activation, % at 20 µM | 0.17% of 330,000 active | AID 493036;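 active = activation at or above 40% of the spot to cytoplasm intensity ratio, with at least 20 cells analyzed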;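 also: 0% = DMSO without peptide and 100% = 100 nM NTR1 peptide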
# Target sequence (P30989 whole entry, looked up): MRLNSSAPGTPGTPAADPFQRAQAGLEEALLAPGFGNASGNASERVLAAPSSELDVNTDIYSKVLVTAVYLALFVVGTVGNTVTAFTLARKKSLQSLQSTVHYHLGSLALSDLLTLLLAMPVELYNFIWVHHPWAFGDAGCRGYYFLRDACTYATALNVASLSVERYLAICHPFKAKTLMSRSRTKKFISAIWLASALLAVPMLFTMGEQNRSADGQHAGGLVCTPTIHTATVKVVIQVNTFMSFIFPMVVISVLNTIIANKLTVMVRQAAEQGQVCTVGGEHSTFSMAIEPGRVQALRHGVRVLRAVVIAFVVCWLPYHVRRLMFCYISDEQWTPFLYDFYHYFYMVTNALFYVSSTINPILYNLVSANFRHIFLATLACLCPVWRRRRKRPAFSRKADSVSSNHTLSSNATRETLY
# Platelet DG rel: platelet dense granule release activity; inhibition, %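 (compounds screened at 7.5 µM in platelet-rich plasma)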; 0.22% of 300,000 active; human platelet-rich plasma, SFLLRN dense granule ATP release, luminescence; AID 1663;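 active = mean replicate score, as percent of positive control, at or above 50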
# beta cell repl: inducers of beta-cell replication in MIN6 cells | MIN6 cells proliferation, ATPlite luminescence, 48 h; cells starved in 0.2% serum; 100% = growth in 10% serum | 0.29% of 330,000 active | AID 2380 | proliferation, % at 10 µM;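 active = compounds whose signal lies at least 3.5 SD above the mean of all wells on their plate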;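 also: 0% = DMSO-treated cells in low-serum medium and 100% = 10% serum control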
# GRK2 CP1: confirmation of human GRK2 inhibitors displacing RNA aptamer; shares compounds with GRK2 aptamer HTS; bead-bound GRK2, FAM-aptamer displacement, flow cytometry; aptamer displacement, % at 10 µM; 4% of 2,000 active;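 active = aptamer displacement above 40%, near three times the noise of non-fluorescent compounds, on plates passing quality checks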;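 also: negative values mostly reflect intrinsic compound fluorescence rather than true enhancement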
# Aptamer quench: counter-screen for GRK2 aptamer inhibitors: fluorescent aptamer quenchers. Fluorescent RNA aptamer beads, quenching, flow cytometry; active compounds read high. 110 tested, under 10 active. fluorescence change (kMESF span), kMESF (no concentration beside the values). shares compounds with GRK2 aptamer HTS;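 active = compounds whose bead fluorescence drops by more than 37 kMESF across the dose range, marking them as dye quenchers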
# Aptamer quench SP: counter-screen for GRK2 aptamer inhibitors: fluorescent aptamer quenchers; shares compounds with GRK2 aptamer HTS; Carboxyfluorescein RNA aptamer on beads, flow cytometry quenching; active compounds read low; fluorescence response (% of DMSO), % at 10 µM; 2,000 tested, under 10 active;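 active = compounds that quench the bead-bound fluorescent RNA probe, cutting fluorescence to under half of the solvent control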;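 also: counterscreen run without GRK2 so only probe quenching by compound is measured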
# GRK2 confirm 2: confirmation of human GRK2 inhibitors binding RNA aptamer site. shares compounds with GRK2 aptamer HTS. bead-bound GRK2, FAM-aptamer displacement, flow cytometry. inhibition of aptamer binding, % at 10 µM. 360 tested, under 10 active. AID 504782;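 active = inhibition of aptamer binding above 40%, about triple the noise seen with nonglowing compounds, on plates passing quality control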;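 also: negative values mostly come from compounds that fluoresce themselves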
# FAM quench CP2: counter-screen for GRK2 binding hits: quenchers of fluorescent RNA aptamer | shares compounds with GRK2 aptamer HTS | carboxyfluorescein RNA aptamer beads, flow cytometry quenching; active compounds read low | fluorescence response vs DMSO, % at 10 µM | 360 tested, under 10 active;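 active = response vs DMSO under 50%, meaning signal dropped by over half, treated as fluorescence quencher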;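 also: labelled aptamer on streptavidin beads without GRK2 as a quench counter-screen; 100% = bead fluorescence of DMSO wells and lower means quenching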
# The depositor's hits bear a star; i = inactive; . = no result given.
SMILES,GRK2 aptamer HTS,NTR1 ag,Platelet DG rel,beta cell repl,GRK2 CP1,Aptamer quench SP,others
Cn1c(=O)[nH]c(=O)c2c1nc(Br)n2CC(O)COc1ccccc1 (configuration not stated),75*,-2,7,-1,-4,102,
CC(NC(=O)c1cccc(S(=O)(=O)N2CCN(C)CC2)c1)c1ccc(Cl)cc1Cl (configuration not stated),75*,0,3,-3,-3,97,
CCOC(=O)C1CCN(C(=O)C2(NC(=O)Nc3ccccc3C)CCCCC2)CC1,1,-1,5,-1,.,.,
CC(CC(=O)Nc1nncs1)c1ccccc1 (configuration not stated),1,-2,10,3,.,.,
COc1ccc(CNC(=O)CN2C(=O)NC(C)(c3ccc(Cl)cc3)C2=O)cc1 (configuration not stated),54*,0,2,-6,-1,102,
O=C(CCS(=O)(=O)c1ccc(Br)cc1)Nc1ccccc1Cl,1,-1,3,0,.,.,
O=C(Nc1ccc2oc(-c3ccccc3)nc2c1)C1CCCO1 (configuration not stated),0,2,8,-3,.,.,
COc1cccc(N2CCN(S(=O)(=O)c3ccc4c(c3)N(C(C)=O)CCO4)CC2)c1,0,0,3,1,.,.,
CCCc1cc(=O)oc2c(CN3CCN(C)CC3)c(O)ccc12,51*,0,11,-4,0,98,
CCCC(=O)N(CCN1CCOCC1)c1nc2c(OC)ccc(OC)c2s1,1,0,1,-2,.,.,
O=C(/C=C/c1ccc(O)c(O)c1)OC1C(O)CC(OC(=O)/C=C/c2ccc(O)c(O)c2)(C(=O)O)CC1O (configuration not stated),1,.,-5,.,.,.,
COc1ccc(NC(=O)CSc2nnc(NC(=O)C3CC3)s2)cc1OC,0,0,-3,1,.,.,
O=C(CCN1C(=O)C2C3C=CC(C4CC34)C2C1=O)Nc1ccc(Cl)cc1O (configuration not stated),2,1,11,-1,.,.,
COCCCNC(=O)C(=O)NC1CCCCCC1,1,1,-6,0,.,.,
Cc1nc(SCC(=O)O)c(C#N)c2c1CCCC2,82*,0,-1,1,15,101,
O=C(NC1CCCc2ccccc21)c1cccc(S(=O)(=O)N2CCN(c3ccccc3)CC2)c1 (configuration not stated),2,1,-6,-3,1,128,
O=C(NCc1ccco1)c1nc2nc(-c3cccs3)cc(C(F)(F)F)n2n1,42*,1,0,2,2,99,
CC1(C(=O)NNC(=O)c2cccc([N+](=O)[O-])c2)CC1(Br)Br (configuration not stated),40,0,-2,-1,-4,101,
CCOCCc1nnc(NC(=O)C2CC(=O)N(c3ccc(OCC)cc3)C2)s1 (configuration not stated),93*,0,13,0,0,96,
O=C(Cc1ccccc1)Nn1cnc2ccccc21,55*,0,0,-3,-4,97,
CCCCCC(=O)Nc1ccc(N2CCOCC2)c(S(=O)(=O)Nc2ccc(OC)cc2)c1,82*,3,-6,-3,-19,94,
CCC(=O)N1CC2(CC(c3cccc(NC(=O)COc4ccc(Cl)cc4)c3)=NO2)C[C@@H]1C(N)=O (some centres not stated),.,0,2,0,.,.,
O=C1C2C(c3cccc(/C=C/c4ccccc4)c3)CC=CC2C(c2ccc3ccccc3c2)N1Cc1ccccc1 (configuration not stated),0,0,-3,-6,0,107,
Cc1cccc(N=CC=C2OC(C)(C)C(C)(C)O2)c1,11,1,-1,0,.,.,
O=C(CNC(=O)N1CC(=O)Nc2ccccc21)NCCc1c[nH]c2ccccc12,0,1,5,-4,.,.,
SMILES,GRK2 aptamer HTS,NTR1 ag,Platelet DG rel,beta cell repl,GRK2 CP1,Aptamer quench SP,others
CCCCCCCCCCCCC/C=C/[C@@H](O)[C@@H](N)CO,0,0,0,-8,.,.,
CC(C)C(OC(=O)c1ccccc1)c1nccc2ccccc12 (configuration not stated),1,1,-13,-1,.,.,
CCOCCCNC(=O)C(NC(=O)C1CCC(=O)N1)c1ccc(C)cc1 (configuration not stated),45*,-2,0,-1,3,95,
CC(=O)c1c(C)n(CCc2ccc(Cl)cc2)c2ccc(O)cc12,1,0,0,-1,.,.,
Cn1c(C(=O)OCC(=O)NCc2ccc(F)cc2)cc2occc21,3,2,10,-5,.,.,
CC(C)Cc1nc2ccc(N)cc2[nH]1,0,0,-1,1,.,.,
Cc1nc2ccccc2c(=O)n1NC(=O)c1cccc([N+](=O)[O-])c1,98*,0,-1,-2,-10,96,
Cc1cccc(N2CCN(C(=O)c3ccc(CNc4c(N5CCC(C)CC5)c(=O)c4=O)cc3)CC2C)c1 (configuration not stated),0,0,9,-4,.,.,
CCCN(C(=O)c1cn(C)c(=O)c2ccccc12)c1ccccc1C,0,-1,7,-1,-3,96,
O=C(CSc1nc2ccccc2[nH]1)Nc1nc(-c2cccc(Br)c2)cs1,75*,30,-8,-6,.,.,GRK2 confirm 2=-10;FAM quench CP2=100
COc1ccc(CN2C(=O)C(CC(C)C)Nc3ncnc(N4CCOCC4)c32)cc1 (configuration not stated),97*,1,0,-1,0,96,
COc1ccccc1OCCC(=O)Nc1cccc(S(=O)(=O)N2CCCCC2)c1,0,0,0,2,.,.,
COc1ccc(CCNC(=O)C(=O)NCC2OCCN2S(=O)(=O)c2cc(F)ccc2F)cc1OC (configuration not stated),78*,0,0,3,-3,99,
COc1ccc(CC(=O)OCC(=O)Nc2c(C)n(C)n(-c3ccccc3)c2=O)cc1OC,1,0,.,-2,.,.,
CC(=O)c1ccc(OCCCC(=O)NC2=NCCS2)cc1,39,0,-1,-3,5,94,
CC(=O)Oc1ccc([N+](=O)[O-])cc1N1C(=O)c2ccccc2C1=O,100*,0,-6,0,.,.,GRK2 confirm 2=i;FAM quench CP2=105
O=C(Cc1cccs1)NCc1cccc(Br)c1,55*,-1,3,-1,2,102,
